Consider 17 molecules from PubChem BioAssay (NCATS).

Test [1] is described as follows: AP1 Signaling Pathway (AID 357).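 Note: ME-180 reporter cells stimulated with EGF at its EC50 level; % is set by controls: 0 for no effect and ±100 for the full control effect.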 The following applies: ME-180 AP-1-bla reporter, EGF-induced, beta-lactamase ratio, 5 h. An outline of the steps: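 Beta-lactamase reporter under AP-1 response element, ME-180 background. Stimulus: EC50 EGF. Compound exposure 5 h, 37 °C. Detection: CCF4, 2.5 h RT, 460/530 nm. Values: AC50 from titration.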
Test [2] concerns the target Cytochrome P450 1A2 (Homo sapiens) (UniProt P05177). Description: p450-cyp1a2 (AID 410; calls by dose curve; note: potency is the fitted concentration of half-maximal effect;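 for activity change, negative = inhibition: -100% = full effect of reference inhibitor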). An outline of the steps:
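20nM CYP1A2 with 100uM Luciferin-ME (at Km) in 100mM KPO4; compound preincubated 10 min, NADPH regeneration added, 60 min at room temperature. Luciferin quantified by luminescence after detection reagent; normalized to 57 uM furafylline.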

The nature of test [3]: Stat Signaling Pathway (AID 446).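 Note: ME-180 cervical cancer cells given 40 pM IL-6 alongside compound; SIE-controlled beta-lactamase reporter measured as 460/530 nm FRET emission ratio; % is set by controls: 0 for no effect and ±100 for the full control effect.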 Conditions: ME-180 SIE beta-lactamase reporter, IL-6 stimulated, 5 h; at 17.2 µM (top of the series) unless noted. An outline of the steps: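 Reporter line: ME-180 cervical carcinoma, SIE-beta-lactamase. Treatment: compound with 40 pM IL-6, 5 hrs, 37 C, in low-serum OPTI-MEM with 10 mM HEPES pH 7.3. Detection: 460/530 nm fluorescence.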
Test [4] addresses Glucocorticoid receptor (Homo sapiens) (UniProt P04150). Description: GR-GFP Redistribution (AID 450;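 active = compounds whose dose series gives a full or clear partial fitted curve of increased nuclear translocation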; note: potency is the fitted concentration of half-maximal effect). Conditions: U2OS GR-GFP nuclear translocation, laser cytometry, 2 h.
The nature of test [5]: Cell Viability - BJ (AID 421; calls by dose curve;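 note: potency is the fitted concentration of half-maximal effect; cells exposed to compound for 40 hours at 37 °C before readout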). The following applies: BJ fibroblast viability, qHTS. The gist of the method:
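Cytotoxicity as drop in intracellular ATP (CellTiter-Glo, 20 min RT) after 40 hr compound exposure of BJ fibroblasts at 37 °C. Titrations scaled between DMSO and 100 uM tamoxifen, Hill-fitted for AC50.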
Background: Quantitative high-throughput screening tests each substance at several concentrations.

A short description of test [6]: Cell Viability - Hek293 (AID 427;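 active = compounds whose dose-response curve shows a full or clear partial loss of cell viability, called from curve shape rather than a numeric limit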;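 note: potency is the fitted concentration of half-maximal effect; cells exposed to compound for 40 hours at 37 °C before reading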). Conditions: qHTS. The gist of the method: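 Luminescent ATP content (CellTiter-Glo, 20 min at room temperature) was measured after a 40 hr, 37 °C compound exposure of HEK293 cells. AC50 values came from Hill-equation fits of qHTS concentration-response data normalized to DMSO and 100 uM tamoxifen.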
Test [7] can be described thus: Cell Viability - HepG2 (AID 433; calls by dose curve;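 note: potency is the fitted concentration of half-maximal effect; potency for ATP loss meaning cytotoxicity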). Conditions: qHTS. An outline of the steps: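 Read-out is luciferase-based quantitation of cellular ATP as a measure of viable HepG2 cells after 40 h treatment at 37 °C. Signal decrease is scaled between DMSO-only and 100 uM tamoxifen controls, with AC50 fitted by the Hill equation.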
Test [8] can be described thus: Cell Viability - MRC5 (AID 434; calls by dose curve;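 note: potency is the fitted concentration of half-maximal effect; potency reflects cytotoxicity seen as loss of intracellular ATP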). Conditions: MRC5 lung fibroblast viability, qHTS. An outline of the steps: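 MRC5 normal human lung fibroblasts, 1500 cells/well, exposed to compound for 40 hr at 37 C. Cellular ATP was read by CellTiter-Glo luminescence; data normalized to DMSO and 100 uM tamoxifen, with AC50 from Hill fits.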
A short description of test [9]: Cell Viability - SK-N-SH (AID 435; calls by dose curve;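 note: potency is the fitted concentration of half-maximal effect; compound exposure lasted 40 h at 37 °C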). The following applies: SK-N-SH neuroblastoma cell viability qHTS. The gist of the method: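 Luminescent ATP signal served as the viability read-out after 40 hours of compound treatment of human neuroblastoma SK-N-SH cells. Concentration-response data, scaled between DMSO and 100 uM tamoxifen, gave AC50 values by standard Hill modeling.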

Test [10] in a line: Cell Viability - Jurkat (AID 426;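 active = dose-dependent loss of cell ATP signal giving a full or clear fitted curve, ranked by lower potency value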; note: potency is the fitted concentration of half-maximal effect). The following applies: qHTS. The gist of the method: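 Jurkat (Clone E6-1) cells, 5000/well in complete medium, exposed to compounds for 40 hr at 37C; intracellular ATP measured by CellTiter-Glo luminescence after 20 min at room temperature. AC50 from Hill fits.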
Where [11] appears, read: at 17.2 µM (top of the series) unless noted.

Where “and” joins values, the source holds several entries; their conditions need not be identical. Equal values may be shown once. A number with no mark means an inactive call. Results filed as inconclusive are left out. Calls of active or inactive are those of the source. Unless noted, calls come from the whole dose curve; as a rule, active = well fitted curve in either direction with a large enough effect (not every such curve was filed as active); inconclusive = small, poorly fitted or top-dose-only effect, or another doubt; inactive = flat fitted curve, though single readings scatter.

Sequence of Cytochrome P450 1A2 (Homo sapiens) (P05177 whole entry, looked up): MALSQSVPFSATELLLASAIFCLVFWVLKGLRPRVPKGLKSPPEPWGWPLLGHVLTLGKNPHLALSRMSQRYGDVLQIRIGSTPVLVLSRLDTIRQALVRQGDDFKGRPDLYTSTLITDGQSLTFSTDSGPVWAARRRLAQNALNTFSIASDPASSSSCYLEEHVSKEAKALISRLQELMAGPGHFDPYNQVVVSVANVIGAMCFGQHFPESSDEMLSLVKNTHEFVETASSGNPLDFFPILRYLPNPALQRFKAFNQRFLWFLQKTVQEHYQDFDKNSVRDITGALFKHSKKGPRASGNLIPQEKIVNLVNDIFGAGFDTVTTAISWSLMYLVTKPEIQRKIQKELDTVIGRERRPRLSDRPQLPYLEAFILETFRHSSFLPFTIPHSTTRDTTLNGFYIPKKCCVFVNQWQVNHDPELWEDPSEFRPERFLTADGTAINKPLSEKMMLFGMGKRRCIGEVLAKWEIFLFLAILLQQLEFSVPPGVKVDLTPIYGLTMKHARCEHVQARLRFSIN
Sequence of Glucocorticoid receptor (Homo sapiens) (P04150 whole entry, looked up): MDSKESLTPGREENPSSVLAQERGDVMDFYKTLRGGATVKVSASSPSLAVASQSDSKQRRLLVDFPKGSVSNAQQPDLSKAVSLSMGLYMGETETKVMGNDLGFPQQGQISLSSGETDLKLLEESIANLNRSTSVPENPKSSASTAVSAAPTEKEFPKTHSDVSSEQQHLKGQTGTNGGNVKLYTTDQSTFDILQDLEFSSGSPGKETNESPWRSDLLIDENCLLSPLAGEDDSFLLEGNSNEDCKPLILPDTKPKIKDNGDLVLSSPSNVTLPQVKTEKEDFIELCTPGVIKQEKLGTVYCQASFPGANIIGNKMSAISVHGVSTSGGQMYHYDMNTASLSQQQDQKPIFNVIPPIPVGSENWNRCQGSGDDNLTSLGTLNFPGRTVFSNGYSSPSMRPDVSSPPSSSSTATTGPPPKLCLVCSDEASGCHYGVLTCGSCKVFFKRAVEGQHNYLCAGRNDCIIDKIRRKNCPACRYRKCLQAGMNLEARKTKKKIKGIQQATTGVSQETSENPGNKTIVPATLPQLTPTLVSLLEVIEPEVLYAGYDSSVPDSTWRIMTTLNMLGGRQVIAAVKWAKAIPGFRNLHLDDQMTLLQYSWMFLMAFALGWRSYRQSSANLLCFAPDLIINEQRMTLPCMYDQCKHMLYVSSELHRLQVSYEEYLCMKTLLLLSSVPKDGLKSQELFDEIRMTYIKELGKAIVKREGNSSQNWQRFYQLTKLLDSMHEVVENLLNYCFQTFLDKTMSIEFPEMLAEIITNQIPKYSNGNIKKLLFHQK

Take `COC(=O)Nc1nc2ccc(Sc3ccccc3)cc2[nH]1`: the activity change, negative = inhibition in test [1] (setting [11]) was 1.3% and 6.61%. Further, the Potency was 0.794 µM (active) in test [2] and > 20.6 µM in test [4]. Moreover, the activity, negative = inhibition in test [3] is 1.46% and -3.37%.
Consider `CC(=O)[C@H]1CC[C@H]2[C@@H]3CCC4=CC(=O)CC[C@]4(C)[C@H]3CC[C@]12C`, for which the activity change, negative = inhibition in test [1] (setting [11]) is 1.43%. Also, the Potency was > 92 µM in [5]; 48.5 µM (active) in [6]; > 92 µM in test [7]; > 92 µM in test [8]; > 92 µM in test [9]. The activity, negative = inhibition in test [3] was 2.68%.
Regarding `N[C@@H](Cc1ccc(O)c(O)c1)C(=O)O`, the activity change, negative = inhibition was -2.87% in test [1] (at 17.2 µM (top of the series)) and -2.2% in test [1] (at 38 µM (top of the series)). For the same molecule, in [2], the Potency result was “inactive”. Besides, the activity, negative = inhibition in [3] was 4.83%. In addition, the Potency in [4] was > 46 µM and > 20.6 µM.
On to `Nc1ccc(S(=O)(=O)Nc2ccccn2)cc1`, for which the activity change, negative = inhibition in test [1] (setting [11]) was -6.81% and -4.21%. The Potency entry in test [2] was “inactive”. Also, the activity, negative = inhibition in [3] was -7.68% and -0.177%. Further, in test [4], the Potency was > 20.6 µM.
In the case of `CNNCc1ccc(C(=O)NC(C)C)cc1`, the activity change, negative = inhibition in [1] (setting [11]) is -1.4%. Besides, the Potency is 1.58 µM (active) in [2] and > 20.6 µM in test [4].
For the molecule `CC[C@H](C)C(=O)O[C@H]1C[C@@H](C)C=C2C=C[C@H](C)[C@H](CC[C@@H]3C[C@@H](O)CC(=O)O3)[C@H]21`, the activity change, negative = inhibition in test [1] (setting [11]) was -19.5%. Besides, the Potency is > 92 µM in [5], > 92 µM in [6], > 92 µM in test [8] and > 20.6 µM in test [4]. In addition, the activity, negative = inhibition in test [3] is -3.85%.
`COc1ncnc(NS(=O)(=O)c2ccc(N)cc2)c1OC`: the activity change, negative = inhibition in test [1] (setting [11]) is -3.45%. In addition, in test [2], the Potency result was “inactive”. Besides, the activity, negative = inhibition in test [3] was -3.42%.
Turning to `COC(=O)Nc1nc2ccc(C(=O)c3ccccc3)cc2[nH]1`, in test [1] (setting [11]), the activity change, negative = inhibition was 17.1% and -8.17%. Also, the Potency in test [2] is 3.98 µM (active); in test [4] it was > 20.6 µM. The activity, negative = inhibition in test [3] is -12.3% and -12%.
In the case of `COc1ccc2cc3[n+](cc2c1OC)CCc1cc2c(cc1-3)OCO2`, the activity change, negative = inhibition in test [1] (setting [11]) is 10.1%. The Potency was 5.01 µM (active) in test [2]; > 92 µM in test [5]; > 92 µM in test [8]; > 92 µM in test [9]; > 20.6 µM in [4]. The activity, negative = inhibition in test [3] is -1.52%.
As for `Cc1ncc([N+](=O)[O-])n1CCO`, the activity change, negative = inhibition in [1] (setting [11]) was 7.25% and 11.7%. In addition, the Potency result in test [2] is “inactive”. For the same molecule, the Potency in test [5], in test [10], in test [6], in [7], in test [8] and in [9] was > 92 µM throughout. Further, the activity, negative = inhibition in test [3] was 4.79% and 0.586%.
Turning to `Cc1nnc(NS(=O)(=O)c2ccc(N)cc2)s1`, in test [1] (setting [11]), the activity change, negative = inhibition was 7.08% and 5.89%. Besides, the Potency entry in test [2] is “inactive”. Besides, the Potency in [5], in [10], in [6], in test [7], in test [8] and in test [9] was > 92 µM each time. The activity, negative = inhibition in [3] is 0.539% and 1.42%.
In the case of `COc1cnc(NS(=O)(=O)c2ccc(N)cc2)nc1`, the activity change, negative = inhibition in test [1] (setting [11]) is -7.19%. Further, the Potency entry in test [2] was “inactive”. The activity, negative = inhibition in test [3] is -4.71%. In addition, the Potency in test [4] was > 20.6 µM.
Turning to `CCOC(=O)c1ccc(OC(=O)CCCCCN=C(N)N)cc1`, the activity change, negative = inhibition in test [1] (setting [11]) was 1.04%. For the same molecule, the Potency in [2] is 12.6 µM (active) and 15.8 µM (active). Moreover, the activity, negative = inhibition in [3] is -23.2%.
In the case of `NC(=O)c1cccc(N)c1`, the activity change, negative = inhibition in test [1] (setting [11]) is 11.6% [at 38 µM]. In addition, the Potency is 15.8 µM (active) in [2] and > 46 µM in test [4]. In test [3], the activity, negative = inhibition is 1.75% [at 38 µM].
As to `OCc1ccc(-c2nn(Cc3ccccc3)c3ccccc23)o1`, in [1] (setting [11]), the activity change, negative = inhibition is -16.4% [at 38 µM]. For the same molecule, the values for the Potency in test [2] and in test [4] were 1.58 µM (active) and > 46 µM, respectively. In addition, the activity, negative = inhibition in test [3] was -17.6% [at 38 µM].
On to `NNC(=O)c1ccncc1`, for which the activity change, negative = inhibition in test [1] (setting [11]) was 11.8% and 7.05%. Further, the Potency is 6.31 µM (active) in test [2]; > 92 µM in test [5]; > 92 µM in test [10]; > 92 µM in test [6]; > 92 µM in test [7]; > 92 µM in test [8]. The figures for the Potency in [9] and in test [4] were > 92 µM and > 20.6 µM, respectively. Moreover, in test [3], the activity, negative = inhibition was 3.44% and 12.3%.
As to `Cc1noc(NS(=O)(=O)c2ccc(N)cc2)c1C`, the activity change, negative = inhibition in test [1] (setting [11]) is 3.21% and 4.22%. Besides, the Potency entry in test [2] was “inactive”. Also, the Potency in [5], in test [10], in test [6], in [7], in test [8] and in test [9] was > 92 µM each time. Further, in test [3], the activity, negative = inhibition was 7.81% and 5.09%.
